Test results taken from article PMC7862700, “An all-to-all approach to the identification of sequence-specific readers for epigenetic DNA modifications on cytosine”.

Columns and labels:
Assay in all cases: DAPPL (digital affinity profiling via proximity ligation, sequencing); 10 mM Tris-HCl pH 7.5, 50 mM NaCl, 1 mM DTT, 4% glycerol, room temperature, 30 min; GST-TFs on glutathione beads, 16-mer random dsDNA library, 0.1% formaldehyde crosslink after washing; high values mean tight binding
Conditions in all cases: protein: recombinant; tags: N-terminal GST; dsDNA, one strand shown
[1] = molecular target: T1, FEV (Homo sapiens, UniProt Q99581 1-238)
T1 sequence: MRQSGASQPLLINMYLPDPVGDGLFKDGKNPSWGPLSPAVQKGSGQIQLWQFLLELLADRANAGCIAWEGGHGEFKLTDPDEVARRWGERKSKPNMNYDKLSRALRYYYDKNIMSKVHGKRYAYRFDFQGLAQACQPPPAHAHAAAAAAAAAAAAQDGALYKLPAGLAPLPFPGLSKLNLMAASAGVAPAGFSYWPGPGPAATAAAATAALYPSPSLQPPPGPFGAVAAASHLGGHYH
Summary of the method: (§1)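 A tag-only sample was pooled with DNA-barcoded human transcription factors that had been expressed in yeast as GST fusions and captured on glutathione beads. The pools were incubated for 30 min at room temperature with 200 nmole of a random double-stranded 16-mer DNA library in Tris/NaCl/DTT/glycerol buffer, then washed, crosslinked with 0.1% formaldehyde, proximity-ligated (BsaI/T4 ligase, 1 h, 37 °C), PCR-amplified and sequenced on an Illumina NextSeq500. Binding signal is each hexamer's read frequency for a factor divided by its frequency for the tag-only sample.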

[2] = molecular target: ETV5 (Homo sapiens, UniProt P41161 1-510)
Sequence of ETV5 (P41161 whole entry): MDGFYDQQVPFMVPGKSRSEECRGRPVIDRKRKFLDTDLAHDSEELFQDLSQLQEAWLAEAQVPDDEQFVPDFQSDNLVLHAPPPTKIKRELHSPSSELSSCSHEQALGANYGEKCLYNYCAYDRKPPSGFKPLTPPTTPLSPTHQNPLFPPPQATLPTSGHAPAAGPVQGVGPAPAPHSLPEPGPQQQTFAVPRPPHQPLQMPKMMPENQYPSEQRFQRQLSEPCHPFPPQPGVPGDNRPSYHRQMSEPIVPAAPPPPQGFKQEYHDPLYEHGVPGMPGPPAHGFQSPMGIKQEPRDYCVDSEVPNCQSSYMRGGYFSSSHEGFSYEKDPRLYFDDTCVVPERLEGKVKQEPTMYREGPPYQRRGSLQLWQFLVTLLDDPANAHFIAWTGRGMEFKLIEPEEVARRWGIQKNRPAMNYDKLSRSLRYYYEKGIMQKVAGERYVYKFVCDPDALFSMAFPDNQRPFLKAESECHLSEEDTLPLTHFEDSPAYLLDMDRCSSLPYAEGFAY
Summary of the method: as §1

[3] = molecular target: T2, SPIC (Homo sapiens, UniProt Q8N5J4 1-248)
T2 sequence: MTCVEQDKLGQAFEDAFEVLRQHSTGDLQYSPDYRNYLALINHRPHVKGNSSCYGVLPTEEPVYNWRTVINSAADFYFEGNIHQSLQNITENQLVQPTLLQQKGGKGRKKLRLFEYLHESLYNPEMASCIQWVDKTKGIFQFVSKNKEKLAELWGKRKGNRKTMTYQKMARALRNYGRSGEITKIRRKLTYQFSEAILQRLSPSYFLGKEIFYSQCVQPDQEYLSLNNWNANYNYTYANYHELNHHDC
Summary of the method: as §1

[4] = molecular target: ELF4 (Homo sapiens, UniProt Q99607 1-663)
Sequence of ELF4 (Q99607 whole entry): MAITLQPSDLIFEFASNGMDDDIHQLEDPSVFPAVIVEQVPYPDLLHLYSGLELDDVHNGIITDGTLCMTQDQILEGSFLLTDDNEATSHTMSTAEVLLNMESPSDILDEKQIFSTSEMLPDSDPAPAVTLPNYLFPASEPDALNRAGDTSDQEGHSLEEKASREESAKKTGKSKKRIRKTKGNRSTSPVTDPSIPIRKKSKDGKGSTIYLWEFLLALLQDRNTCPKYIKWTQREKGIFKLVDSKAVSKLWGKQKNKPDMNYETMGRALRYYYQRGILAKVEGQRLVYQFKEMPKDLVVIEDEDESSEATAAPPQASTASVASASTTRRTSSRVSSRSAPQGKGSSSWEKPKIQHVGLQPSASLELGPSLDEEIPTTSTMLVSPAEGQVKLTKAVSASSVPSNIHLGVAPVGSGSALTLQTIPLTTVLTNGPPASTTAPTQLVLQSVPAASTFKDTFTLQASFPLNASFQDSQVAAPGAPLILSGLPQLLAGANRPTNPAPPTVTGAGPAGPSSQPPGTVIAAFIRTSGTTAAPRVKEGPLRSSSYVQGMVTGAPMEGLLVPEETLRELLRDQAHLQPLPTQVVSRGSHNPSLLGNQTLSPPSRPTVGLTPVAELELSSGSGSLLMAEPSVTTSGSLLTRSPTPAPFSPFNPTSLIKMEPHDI
Summary of the method: as §1

[5] = molecular target: T3, ELK4 (Homo sapiens, UniProt P28324-2 1-405)
T3 sequence: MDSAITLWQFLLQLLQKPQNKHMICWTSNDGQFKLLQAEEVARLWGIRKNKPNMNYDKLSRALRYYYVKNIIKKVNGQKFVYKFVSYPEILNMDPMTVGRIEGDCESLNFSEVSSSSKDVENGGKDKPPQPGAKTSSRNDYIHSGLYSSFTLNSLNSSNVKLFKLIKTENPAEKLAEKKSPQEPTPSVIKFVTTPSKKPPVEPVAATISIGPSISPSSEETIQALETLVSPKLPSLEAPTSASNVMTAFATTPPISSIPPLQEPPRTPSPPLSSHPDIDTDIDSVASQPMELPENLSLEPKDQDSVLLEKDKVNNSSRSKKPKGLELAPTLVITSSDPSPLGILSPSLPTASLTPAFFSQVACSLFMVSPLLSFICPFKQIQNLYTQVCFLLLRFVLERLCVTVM
Summary of the method: as §1

[6] = molecular target: T4, ETV2 (Homo sapiens, UniProt O00321 1-342)
T4 sequence: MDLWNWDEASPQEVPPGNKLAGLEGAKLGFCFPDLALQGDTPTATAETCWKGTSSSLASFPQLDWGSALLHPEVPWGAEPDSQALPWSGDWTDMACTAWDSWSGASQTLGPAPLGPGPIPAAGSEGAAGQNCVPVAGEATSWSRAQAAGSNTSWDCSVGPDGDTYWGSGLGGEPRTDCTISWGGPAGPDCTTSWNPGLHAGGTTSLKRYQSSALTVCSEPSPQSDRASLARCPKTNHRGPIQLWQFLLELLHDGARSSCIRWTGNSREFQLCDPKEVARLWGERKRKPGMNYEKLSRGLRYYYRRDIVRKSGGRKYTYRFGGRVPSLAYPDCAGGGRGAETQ
Summary of the method: as §1

[7] = molecular target: T5, ELF3 (Homo sapiens, UniProt P78545 1-371)
T5 sequence: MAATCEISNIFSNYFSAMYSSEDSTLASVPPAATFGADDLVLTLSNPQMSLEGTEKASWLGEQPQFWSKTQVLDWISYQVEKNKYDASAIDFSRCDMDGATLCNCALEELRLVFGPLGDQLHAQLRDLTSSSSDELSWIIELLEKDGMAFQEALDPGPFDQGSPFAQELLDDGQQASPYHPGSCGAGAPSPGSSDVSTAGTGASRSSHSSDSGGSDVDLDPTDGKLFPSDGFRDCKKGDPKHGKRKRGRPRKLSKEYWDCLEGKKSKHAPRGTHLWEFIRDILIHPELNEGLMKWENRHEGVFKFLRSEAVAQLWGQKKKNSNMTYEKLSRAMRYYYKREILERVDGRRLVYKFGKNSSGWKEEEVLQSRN
Summary of the method: as §1

[8] = molecular target: ETV1 (Homo sapiens, UniProt P50549 1-477)
Sequence of ETV1 (P50549 whole entry): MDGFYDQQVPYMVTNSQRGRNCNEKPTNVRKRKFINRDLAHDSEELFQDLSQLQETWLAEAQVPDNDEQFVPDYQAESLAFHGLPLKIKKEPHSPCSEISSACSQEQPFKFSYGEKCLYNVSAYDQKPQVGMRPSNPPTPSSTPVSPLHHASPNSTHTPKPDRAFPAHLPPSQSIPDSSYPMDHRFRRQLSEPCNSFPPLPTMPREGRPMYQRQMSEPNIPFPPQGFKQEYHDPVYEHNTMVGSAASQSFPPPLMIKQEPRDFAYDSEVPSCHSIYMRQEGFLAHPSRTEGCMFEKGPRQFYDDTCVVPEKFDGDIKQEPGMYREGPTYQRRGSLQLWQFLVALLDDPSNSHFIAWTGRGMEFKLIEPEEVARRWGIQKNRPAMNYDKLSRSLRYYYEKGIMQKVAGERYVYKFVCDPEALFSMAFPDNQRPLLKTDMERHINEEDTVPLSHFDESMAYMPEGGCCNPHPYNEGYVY
Summary of the method: as §1

[9] = molecular target: T6, ERF (Homo sapiens, UniProt P50548 1-548)
T6 sequence: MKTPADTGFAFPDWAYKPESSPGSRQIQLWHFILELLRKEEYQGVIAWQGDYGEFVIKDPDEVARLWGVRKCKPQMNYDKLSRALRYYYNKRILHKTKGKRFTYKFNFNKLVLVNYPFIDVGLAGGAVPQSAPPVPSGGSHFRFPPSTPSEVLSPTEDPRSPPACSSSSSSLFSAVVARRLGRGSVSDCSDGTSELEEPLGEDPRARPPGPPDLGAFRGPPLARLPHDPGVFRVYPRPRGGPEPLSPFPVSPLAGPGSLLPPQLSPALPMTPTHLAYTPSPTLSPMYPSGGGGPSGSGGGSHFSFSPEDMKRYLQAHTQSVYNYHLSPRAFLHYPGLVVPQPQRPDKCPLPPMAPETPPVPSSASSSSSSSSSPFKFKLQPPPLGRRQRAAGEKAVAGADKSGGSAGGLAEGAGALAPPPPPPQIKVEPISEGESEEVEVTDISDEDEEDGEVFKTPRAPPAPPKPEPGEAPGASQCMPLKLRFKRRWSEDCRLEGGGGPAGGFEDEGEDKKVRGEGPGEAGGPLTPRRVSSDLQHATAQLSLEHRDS
Summary of the method: as §1

[10] = molecular target: T7, ETV3L (Homo sapiens, UniProt Q6ZN32 1-361)
T7 sequence: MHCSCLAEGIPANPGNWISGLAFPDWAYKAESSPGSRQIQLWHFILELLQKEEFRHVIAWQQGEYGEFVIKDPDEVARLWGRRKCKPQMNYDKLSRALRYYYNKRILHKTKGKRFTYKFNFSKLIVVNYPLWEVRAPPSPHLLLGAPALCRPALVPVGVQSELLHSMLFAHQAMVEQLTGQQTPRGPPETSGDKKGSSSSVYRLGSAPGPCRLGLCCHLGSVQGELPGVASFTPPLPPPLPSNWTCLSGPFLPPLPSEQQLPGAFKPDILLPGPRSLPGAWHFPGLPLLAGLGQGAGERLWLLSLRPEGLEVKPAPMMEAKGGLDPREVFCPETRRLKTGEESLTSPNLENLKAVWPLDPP
Summary of the method: as §1

[11] = molecular target: T8, ETS2 (Homo sapiens, UniProt P15036 1-469)
T8 sequence: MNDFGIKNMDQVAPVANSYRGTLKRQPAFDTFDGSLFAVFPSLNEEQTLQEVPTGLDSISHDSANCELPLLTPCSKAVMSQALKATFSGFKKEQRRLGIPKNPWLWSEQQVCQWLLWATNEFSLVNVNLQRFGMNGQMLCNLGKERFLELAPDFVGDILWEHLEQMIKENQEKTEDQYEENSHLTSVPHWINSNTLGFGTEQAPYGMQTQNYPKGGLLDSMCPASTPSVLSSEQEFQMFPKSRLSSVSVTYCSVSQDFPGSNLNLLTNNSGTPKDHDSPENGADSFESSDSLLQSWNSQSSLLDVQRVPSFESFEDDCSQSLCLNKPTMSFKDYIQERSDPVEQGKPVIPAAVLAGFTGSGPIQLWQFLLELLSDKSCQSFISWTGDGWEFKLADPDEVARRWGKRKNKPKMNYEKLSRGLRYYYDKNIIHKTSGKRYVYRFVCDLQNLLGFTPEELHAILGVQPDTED
Summary of the method: as §1

[12] = molecular target: T9, SPDEF (Homo sapiens, UniProt O95238 1-335)
T9 sequence: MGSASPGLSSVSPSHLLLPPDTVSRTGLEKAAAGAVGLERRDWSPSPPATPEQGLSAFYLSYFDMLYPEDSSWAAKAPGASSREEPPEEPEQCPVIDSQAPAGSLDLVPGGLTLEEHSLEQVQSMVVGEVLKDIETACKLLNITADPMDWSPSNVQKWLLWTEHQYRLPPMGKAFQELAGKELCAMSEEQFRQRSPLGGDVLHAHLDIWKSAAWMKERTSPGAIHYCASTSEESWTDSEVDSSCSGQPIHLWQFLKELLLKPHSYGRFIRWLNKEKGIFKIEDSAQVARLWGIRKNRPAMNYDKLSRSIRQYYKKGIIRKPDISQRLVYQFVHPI
Summary of the method: as §1

[13] = molecular target: T10, ETV7 (Homo sapiens, UniProt Q9Y603 1-341)
T10 sequence: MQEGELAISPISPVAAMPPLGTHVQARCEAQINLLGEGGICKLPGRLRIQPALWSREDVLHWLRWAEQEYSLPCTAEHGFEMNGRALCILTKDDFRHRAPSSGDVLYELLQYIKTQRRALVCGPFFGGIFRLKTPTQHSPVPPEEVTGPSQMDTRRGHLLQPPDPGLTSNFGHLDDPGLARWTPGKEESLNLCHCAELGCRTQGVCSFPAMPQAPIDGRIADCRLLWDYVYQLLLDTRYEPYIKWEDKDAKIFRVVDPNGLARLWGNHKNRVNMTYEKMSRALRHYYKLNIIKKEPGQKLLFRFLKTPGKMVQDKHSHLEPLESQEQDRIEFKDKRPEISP
Summary of the method: as §1

[14] = molecular target: T11, ELF5 (Homo sapiens, UniProt Q9UKW6-2 1-255)
T11 sequence: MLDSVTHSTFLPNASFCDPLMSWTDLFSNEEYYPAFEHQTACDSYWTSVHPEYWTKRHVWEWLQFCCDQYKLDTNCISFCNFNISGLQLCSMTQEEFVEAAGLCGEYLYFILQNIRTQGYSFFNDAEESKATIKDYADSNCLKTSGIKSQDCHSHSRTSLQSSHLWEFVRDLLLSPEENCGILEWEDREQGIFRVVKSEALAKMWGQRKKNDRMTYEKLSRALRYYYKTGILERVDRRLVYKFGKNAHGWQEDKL
Summary of the method: as §1

[15] = molecular target: T12, ETV3 (Homo sapiens, UniProt P41162-2 1-143)
T12 sequence: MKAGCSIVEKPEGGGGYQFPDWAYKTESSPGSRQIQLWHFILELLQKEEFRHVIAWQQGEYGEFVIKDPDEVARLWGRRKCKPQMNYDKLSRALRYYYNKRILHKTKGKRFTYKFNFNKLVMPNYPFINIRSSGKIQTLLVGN
Summary of the method: as §1

[16] = molecular target: ETV6 (Homo sapiens, UniProt P41212 1-452)
Sequence of ETV6 (P41212 whole entry): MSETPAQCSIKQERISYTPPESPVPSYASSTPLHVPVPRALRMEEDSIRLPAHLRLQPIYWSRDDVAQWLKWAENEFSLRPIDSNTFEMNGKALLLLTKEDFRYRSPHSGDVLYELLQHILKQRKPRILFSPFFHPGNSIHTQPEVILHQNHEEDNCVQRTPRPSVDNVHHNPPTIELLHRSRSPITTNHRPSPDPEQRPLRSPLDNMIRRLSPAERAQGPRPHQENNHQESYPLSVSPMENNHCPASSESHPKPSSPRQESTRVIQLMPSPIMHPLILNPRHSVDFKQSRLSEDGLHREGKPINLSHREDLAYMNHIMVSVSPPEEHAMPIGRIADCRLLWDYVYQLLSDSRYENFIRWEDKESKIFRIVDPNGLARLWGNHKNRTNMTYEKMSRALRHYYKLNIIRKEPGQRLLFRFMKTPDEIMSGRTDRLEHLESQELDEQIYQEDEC
Summary of the method: as §1

Sequence	binding signal [1]	binding signal [2]	binding signal [3]	binding signal [4]	binding signal [5]	binding signal [6]	binding signal [7]	binding signal [8]	binding signal [9]	binding signal [10]	binding signal [11]	binding signal [12]	binding signal [13]	binding signal [14]	binding signal [15]	binding signal [16]
GTACAA	1.11 fold enrichment (6-mer frequency, TF over GST control)	1.08 fold enrichment (6-mer frequency, TF over GST control)	1.12 fold enrichment (6-mer frequency, TF over GST control)	1.09 fold enrichment (6-mer frequency, TF over GST control)	1.18 fold enrichment (6-mer frequency, TF over GST control)	1.19 fold enrichment (6-mer frequency, TF over GST control)	1.08 fold enrichment (6-mer frequency, TF over GST control)	1.09 fold enrichment (6-mer frequency, TF over GST control)	1.03 fold enrichment (6-mer frequency, TF over GST control)	1.09 fold enrichment (6-mer frequency, TF over GST control)	1.1 fold enrichment (6-mer frequency, TF over GST control)	1.06 fold enrichment (6-mer frequency, TF over GST control)	1.12 fold enrichment (6-mer frequency, TF over GST control)	1.03 fold enrichment (6-mer frequency, TF over GST control)	1.11 fold enrichment (6-mer frequency, TF over GST control)	1.15 fold enrichment (6-mer frequency, TF over GST control)
GTCCTT	1.29 fold enrichment (6-mer frequency, TF over GST control)	1.19 fold enrichment (6-mer frequency, TF over GST control)	1.23 fold enrichment (6-mer frequency, TF over GST control)	1.21 fold enrichment (6-mer frequency, TF over GST control)	1.15 fold enrichment (6-mer frequency, TF over GST control)	1.31 fold enrichment (6-mer frequency, TF over GST control)	1.16 fold enrichment (6-mer frequency, TF over GST control)	1.13 fold enrichment (6-mer frequency, TF over GST control)	1.14 fold enrichment (6-mer frequency, TF over GST control)	1.29 fold enrichment (6-mer frequency, TF over GST control)	1.28 fold enrichment (6-mer frequency, TF over GST control)	1.29 fold enrichment (6-mer frequency, TF over GST control)	1.11 fold enrichment (6-mer frequency, TF over GST control)	1.43 fold enrichment (6-mer frequency, TF over GST control)	1.18 fold enrichment (6-mer frequency, TF over GST control)	1.26 fold enrichment (6-mer frequency, TF over GST control)
